Laboratory results as given in the supplement of paper PMC11732987, “Enantioselective OTUD7B fragment discovery through chemoproteomics screening and high-throughput optimisation” (Communications Chemistry, 2025).

Legend:
Test in all cases: log2 ratio of Biotin-Ahx-Ub-VS probe labelling (fragment/DMSO); higher = less target engagement (more negative = stronger competition), active = hit call of the paper (q ≤ 0.05, log2 ratio ≤ -1)
Conditions in all cases: compound concentration: 200 uM; treatment time: 3 h
USP19 = molecular target: T1, USP19 (UniProt O94966)
T1 sequence (whole entry): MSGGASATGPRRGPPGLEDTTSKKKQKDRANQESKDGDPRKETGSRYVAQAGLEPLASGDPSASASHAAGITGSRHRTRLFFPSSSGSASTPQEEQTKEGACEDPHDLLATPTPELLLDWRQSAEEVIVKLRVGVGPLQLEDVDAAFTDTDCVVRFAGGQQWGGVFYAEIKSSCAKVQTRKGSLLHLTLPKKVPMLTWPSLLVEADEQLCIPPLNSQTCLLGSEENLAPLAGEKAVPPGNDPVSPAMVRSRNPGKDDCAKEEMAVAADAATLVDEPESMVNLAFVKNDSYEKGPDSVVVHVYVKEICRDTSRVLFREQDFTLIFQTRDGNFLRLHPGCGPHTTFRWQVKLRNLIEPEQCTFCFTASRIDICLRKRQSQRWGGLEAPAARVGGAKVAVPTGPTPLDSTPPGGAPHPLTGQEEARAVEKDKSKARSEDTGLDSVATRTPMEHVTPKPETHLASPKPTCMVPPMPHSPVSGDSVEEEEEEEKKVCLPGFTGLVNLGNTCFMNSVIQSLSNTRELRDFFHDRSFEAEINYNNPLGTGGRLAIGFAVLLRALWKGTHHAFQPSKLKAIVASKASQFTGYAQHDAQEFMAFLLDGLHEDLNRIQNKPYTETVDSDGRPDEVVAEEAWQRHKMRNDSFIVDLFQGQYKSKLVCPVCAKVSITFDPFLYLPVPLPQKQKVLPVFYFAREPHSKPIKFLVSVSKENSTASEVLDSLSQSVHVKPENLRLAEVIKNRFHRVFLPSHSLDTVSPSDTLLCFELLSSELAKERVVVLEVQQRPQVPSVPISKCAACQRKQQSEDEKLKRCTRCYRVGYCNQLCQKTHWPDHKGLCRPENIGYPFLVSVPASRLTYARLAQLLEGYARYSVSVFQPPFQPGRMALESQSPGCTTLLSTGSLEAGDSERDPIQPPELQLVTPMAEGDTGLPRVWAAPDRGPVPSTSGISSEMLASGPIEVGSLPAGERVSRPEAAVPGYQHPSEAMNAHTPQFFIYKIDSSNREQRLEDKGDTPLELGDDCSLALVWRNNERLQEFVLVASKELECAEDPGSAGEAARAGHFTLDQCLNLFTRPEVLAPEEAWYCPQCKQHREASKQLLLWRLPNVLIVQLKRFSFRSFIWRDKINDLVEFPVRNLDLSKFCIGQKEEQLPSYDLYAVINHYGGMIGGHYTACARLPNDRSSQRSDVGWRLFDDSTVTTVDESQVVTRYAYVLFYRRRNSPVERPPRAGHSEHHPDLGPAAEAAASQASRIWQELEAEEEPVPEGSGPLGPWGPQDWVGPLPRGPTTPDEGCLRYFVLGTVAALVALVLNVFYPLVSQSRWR
In short: (§1)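 Fragment (200 µM) or vehicle was incubated for 3 h with triplicate HEK293T lysate samples of 495 µg, which were then treated with Biotin-Ahx-Ub-VS at 0.5 µM final for 1 h. Labelled DUBs were enriched on NeutrAvidin, digested with LysC and trypsin, and analysed by diaPASEF LC-MS/MS. Values are average log2 fragment/vehicle ratios from an unpaired t-test on global-median-normalised Spectronaut label-free quantities, using proteins with ≥2 unique peptides.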

USP22 = molecular target: T2, USP22 (UniProt Q9UPT9)
T2 sequence (whole entry): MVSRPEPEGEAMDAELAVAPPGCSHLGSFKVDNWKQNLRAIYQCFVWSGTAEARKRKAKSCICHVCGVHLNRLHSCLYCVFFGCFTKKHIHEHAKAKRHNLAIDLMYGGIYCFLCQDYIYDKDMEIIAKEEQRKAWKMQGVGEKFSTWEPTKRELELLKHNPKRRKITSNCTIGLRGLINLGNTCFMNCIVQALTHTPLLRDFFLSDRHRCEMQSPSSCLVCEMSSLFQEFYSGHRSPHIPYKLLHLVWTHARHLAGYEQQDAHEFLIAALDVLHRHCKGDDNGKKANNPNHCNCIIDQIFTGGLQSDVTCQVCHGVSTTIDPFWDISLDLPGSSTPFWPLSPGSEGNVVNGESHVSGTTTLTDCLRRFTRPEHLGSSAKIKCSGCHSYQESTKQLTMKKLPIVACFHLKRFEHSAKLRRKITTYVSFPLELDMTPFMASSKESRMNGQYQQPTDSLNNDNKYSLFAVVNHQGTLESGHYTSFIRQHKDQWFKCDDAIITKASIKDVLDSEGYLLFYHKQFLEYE
In short: as §1

USP24 = USP24 (UniProt Q9UPU5)
USP24, sequence (Q9UPU5 whole entry): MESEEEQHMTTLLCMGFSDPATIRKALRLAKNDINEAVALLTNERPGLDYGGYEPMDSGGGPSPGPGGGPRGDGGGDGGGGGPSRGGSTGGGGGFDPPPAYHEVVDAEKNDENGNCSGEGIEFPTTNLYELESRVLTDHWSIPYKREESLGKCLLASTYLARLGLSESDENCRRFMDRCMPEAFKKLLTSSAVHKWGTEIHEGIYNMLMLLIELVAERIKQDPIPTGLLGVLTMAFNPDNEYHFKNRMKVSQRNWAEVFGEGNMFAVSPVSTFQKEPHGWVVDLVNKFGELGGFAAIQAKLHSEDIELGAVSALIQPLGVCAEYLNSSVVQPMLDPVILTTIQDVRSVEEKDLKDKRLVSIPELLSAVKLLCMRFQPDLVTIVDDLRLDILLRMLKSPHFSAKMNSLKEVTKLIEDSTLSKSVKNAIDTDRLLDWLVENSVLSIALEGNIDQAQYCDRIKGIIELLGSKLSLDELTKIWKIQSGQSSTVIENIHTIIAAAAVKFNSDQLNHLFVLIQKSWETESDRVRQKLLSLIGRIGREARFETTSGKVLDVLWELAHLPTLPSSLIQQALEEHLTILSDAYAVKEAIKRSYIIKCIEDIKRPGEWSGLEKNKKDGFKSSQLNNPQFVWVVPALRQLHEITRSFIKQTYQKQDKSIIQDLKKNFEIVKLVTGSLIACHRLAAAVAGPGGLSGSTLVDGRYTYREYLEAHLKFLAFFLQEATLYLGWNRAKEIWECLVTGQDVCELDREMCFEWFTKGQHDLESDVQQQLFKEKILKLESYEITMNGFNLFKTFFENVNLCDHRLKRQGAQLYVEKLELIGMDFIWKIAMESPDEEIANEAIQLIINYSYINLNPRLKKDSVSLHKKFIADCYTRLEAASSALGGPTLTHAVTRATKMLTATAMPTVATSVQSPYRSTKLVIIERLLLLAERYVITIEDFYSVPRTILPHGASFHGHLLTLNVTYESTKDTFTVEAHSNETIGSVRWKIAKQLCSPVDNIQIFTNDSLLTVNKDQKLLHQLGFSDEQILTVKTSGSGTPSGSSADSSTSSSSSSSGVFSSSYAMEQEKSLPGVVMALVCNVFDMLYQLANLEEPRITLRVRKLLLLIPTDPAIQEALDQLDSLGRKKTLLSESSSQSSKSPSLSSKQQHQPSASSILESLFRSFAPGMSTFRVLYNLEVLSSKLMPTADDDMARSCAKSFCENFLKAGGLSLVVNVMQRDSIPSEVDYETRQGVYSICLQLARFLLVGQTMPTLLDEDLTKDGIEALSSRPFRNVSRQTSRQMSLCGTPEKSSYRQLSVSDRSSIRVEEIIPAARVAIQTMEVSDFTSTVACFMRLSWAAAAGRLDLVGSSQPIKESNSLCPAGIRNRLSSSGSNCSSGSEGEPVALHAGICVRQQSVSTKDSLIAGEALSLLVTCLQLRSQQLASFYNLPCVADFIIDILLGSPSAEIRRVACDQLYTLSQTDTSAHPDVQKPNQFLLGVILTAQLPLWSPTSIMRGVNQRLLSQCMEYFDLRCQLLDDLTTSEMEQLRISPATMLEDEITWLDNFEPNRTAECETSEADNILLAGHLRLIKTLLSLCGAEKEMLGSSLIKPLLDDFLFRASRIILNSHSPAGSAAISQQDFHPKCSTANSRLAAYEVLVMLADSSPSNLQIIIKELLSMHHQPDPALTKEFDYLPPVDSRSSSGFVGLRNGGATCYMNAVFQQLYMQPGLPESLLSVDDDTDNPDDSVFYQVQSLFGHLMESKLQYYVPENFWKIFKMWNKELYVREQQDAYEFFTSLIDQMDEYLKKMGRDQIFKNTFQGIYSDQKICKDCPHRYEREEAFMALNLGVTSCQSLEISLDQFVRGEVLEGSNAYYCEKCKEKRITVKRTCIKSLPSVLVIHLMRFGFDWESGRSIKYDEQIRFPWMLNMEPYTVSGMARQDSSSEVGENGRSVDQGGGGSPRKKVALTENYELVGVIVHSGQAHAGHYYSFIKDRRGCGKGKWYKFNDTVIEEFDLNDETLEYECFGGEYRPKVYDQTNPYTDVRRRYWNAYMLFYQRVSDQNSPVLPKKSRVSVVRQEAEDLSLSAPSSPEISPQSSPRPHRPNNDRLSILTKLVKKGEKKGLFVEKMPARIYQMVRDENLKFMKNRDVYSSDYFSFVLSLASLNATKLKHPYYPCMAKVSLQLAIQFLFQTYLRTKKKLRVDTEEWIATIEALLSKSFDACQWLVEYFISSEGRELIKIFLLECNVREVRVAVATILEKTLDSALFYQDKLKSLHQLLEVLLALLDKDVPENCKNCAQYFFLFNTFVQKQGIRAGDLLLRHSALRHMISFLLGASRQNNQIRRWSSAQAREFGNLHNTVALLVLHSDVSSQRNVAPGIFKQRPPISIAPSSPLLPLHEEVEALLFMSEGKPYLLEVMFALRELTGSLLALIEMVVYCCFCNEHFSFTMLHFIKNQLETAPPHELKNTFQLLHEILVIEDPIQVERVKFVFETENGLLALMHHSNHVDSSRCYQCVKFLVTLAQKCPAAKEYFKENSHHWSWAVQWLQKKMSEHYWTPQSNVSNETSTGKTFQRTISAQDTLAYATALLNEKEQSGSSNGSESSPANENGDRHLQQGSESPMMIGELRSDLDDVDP
In short: as §1

USP25 = molecular target: T3, USP25 (UniProt Q9UHP3)
T3 sequence (whole entry): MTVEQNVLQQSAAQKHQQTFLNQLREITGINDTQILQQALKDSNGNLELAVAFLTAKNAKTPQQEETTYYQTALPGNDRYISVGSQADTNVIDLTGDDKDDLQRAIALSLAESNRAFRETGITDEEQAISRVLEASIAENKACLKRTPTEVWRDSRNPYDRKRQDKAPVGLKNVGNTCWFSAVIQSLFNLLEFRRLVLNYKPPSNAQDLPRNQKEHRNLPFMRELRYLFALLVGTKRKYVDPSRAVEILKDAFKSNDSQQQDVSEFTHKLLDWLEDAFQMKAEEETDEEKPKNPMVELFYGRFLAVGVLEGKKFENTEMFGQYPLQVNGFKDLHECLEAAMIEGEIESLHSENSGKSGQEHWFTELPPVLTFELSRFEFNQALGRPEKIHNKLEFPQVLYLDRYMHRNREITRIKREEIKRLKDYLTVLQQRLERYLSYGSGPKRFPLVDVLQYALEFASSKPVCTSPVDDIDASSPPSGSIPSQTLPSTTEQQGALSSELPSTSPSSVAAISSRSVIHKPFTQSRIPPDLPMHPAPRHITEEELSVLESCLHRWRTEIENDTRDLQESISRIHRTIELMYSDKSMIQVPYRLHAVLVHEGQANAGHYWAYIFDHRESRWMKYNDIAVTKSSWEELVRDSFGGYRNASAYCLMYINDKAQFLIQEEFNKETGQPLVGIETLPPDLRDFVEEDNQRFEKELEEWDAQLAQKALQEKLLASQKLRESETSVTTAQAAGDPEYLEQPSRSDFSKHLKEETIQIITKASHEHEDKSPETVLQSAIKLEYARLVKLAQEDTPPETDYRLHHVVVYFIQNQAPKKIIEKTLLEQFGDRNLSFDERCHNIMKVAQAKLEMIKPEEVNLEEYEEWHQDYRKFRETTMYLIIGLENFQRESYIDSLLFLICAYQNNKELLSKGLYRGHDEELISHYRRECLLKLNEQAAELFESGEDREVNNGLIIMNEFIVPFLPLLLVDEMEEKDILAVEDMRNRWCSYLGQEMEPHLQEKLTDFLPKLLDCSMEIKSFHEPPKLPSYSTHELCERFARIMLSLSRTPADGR
In short: as §1

USP28 = molecular target: T4, USP28 (UniProt Q96RU2)
T4 sequence (whole entry): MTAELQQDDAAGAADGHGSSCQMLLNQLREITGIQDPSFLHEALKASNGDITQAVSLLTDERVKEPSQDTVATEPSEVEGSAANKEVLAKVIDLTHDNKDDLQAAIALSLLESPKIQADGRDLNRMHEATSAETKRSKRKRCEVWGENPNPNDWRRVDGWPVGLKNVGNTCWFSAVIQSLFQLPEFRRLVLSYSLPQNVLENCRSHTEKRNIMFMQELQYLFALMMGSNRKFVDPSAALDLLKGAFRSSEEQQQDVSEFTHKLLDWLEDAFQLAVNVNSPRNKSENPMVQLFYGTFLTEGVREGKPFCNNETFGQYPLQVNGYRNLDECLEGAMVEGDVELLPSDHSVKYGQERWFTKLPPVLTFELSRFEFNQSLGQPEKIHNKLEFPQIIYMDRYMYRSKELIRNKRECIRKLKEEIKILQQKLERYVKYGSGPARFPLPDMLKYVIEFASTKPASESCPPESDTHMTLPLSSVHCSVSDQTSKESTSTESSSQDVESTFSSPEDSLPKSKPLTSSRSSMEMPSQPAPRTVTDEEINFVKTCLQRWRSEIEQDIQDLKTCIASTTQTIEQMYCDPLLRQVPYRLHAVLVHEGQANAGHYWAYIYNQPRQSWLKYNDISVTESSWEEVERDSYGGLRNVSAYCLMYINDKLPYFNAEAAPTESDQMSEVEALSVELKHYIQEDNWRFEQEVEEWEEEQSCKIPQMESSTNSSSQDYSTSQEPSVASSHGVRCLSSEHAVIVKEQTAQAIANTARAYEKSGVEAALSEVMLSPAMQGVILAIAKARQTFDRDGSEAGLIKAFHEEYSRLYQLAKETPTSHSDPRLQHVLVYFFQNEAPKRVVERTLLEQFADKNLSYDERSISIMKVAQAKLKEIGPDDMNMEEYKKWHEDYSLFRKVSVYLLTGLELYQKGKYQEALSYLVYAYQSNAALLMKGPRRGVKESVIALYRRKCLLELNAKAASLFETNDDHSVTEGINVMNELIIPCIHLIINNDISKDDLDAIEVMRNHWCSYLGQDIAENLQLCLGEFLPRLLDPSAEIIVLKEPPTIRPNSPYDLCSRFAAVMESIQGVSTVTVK
In short: as §1

Measured: log2 ratio of Biotin-Ahx-Ub-VS probe labelling

O=C(CCl)Nc1ccccc1C(F)(F)F
inactive: USP19 -0.154 | USP22 -0.117 | USP24 -0.445 | USP25 -0.713 | USP28 -0.598
